Measurements: the supplement of paper PMC6555819

Experiments:
Assay in all cases: PBM binding z-score (relative to random genomic background probes); higher = stronger binding; sequences stand for … in GC…GCGATTGACAGCGTAGAATGAAGG
[1] = test system: FXR:RXRa (NR concentration 270 nM, RXRa partner concentration 90 nM)
Procedure, shortened: (§1)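 Custom Agilent 4×180K protein-binding microarrays carried double-stranded probes. Their 34-nt variable regions held direct-repeat seeds, single-nucleotide variants, half-site ablations and random human genomic background sequences. Arrays were incubated 1 h with ligand-free nuclear receptor dimers in PBS pH 7.4, 2% milk, 0.02% Triton X-100, 1 mM DTT, 0.2 mg/mL BSA and 0.4 mg/ml salmon testes DNA. Antibodies against each partner (one per run) detected binding, and scanned fluorescence was regression-normalized. Binding z-scores use random background probes as reference.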

[2] = test system: LXRa:RXRa (NR concentration 270 nM, RXRa partner concentration 90 nM)
Procedure, shortened: as §1

[3] = test system: LXRa homodimer (NR concentration 270 nM)
Procedure, shortened: as §1

[4] = test system: LXRb:RXRa (NR concentration 270 nM, RXRa partner concentration 90 nM)
Procedure, shortened: as §1

[5] = test system: LXRb homodimer (NR concentration 270 nM)
Procedure, shortened: as §1

[6] = test system: PPARa:RXRa (NR concentration 270 nM, RXRa partner concentration 90 nM)
Procedure, shortened: as §1

[7] = test system: PPARg:RXRa (NR concentration 180 nM, RXRa partner concentration 90 nM)
Procedure, shortened: as §1

[8] = test system: PPARg:RXRa 270nM:90nM, anti-RXR (NR concentration 270 nM, RXRa partner concentration 90 nM)
Procedure, shortened: as §1

[9] = test system: PPARg:RXRa 30nM:10nM, anti-RXR (NR concentration 30 nM, RXRa partner concentration 10 nM)
Procedure, shortened: as §1

[10] = test system: PPARg:RXRa 90nM:30nM, anti-RXR (NR concentration 90 nM, RXRa partner concentration 30 nM)
Procedure, shortened: as §1

[11] = test system: PPARg:RXRa DBDmut IVT, anti-RXR (DBD mutation: RXRa K156A/R161A, NR concentration 270 nM, RXRa partner concentration 90 nM)
Procedure, shortened: as §1

[12] = test system: PPARg:RXRa IVT, anti-PPARg (NR concentration 270 nM, RXRa partner concentration 90 nM)
Procedure, shortened: as §1

[13] = test system: PPARg DBDmut:RXRa IVT, anti-PPARg (DBD mutation: PPARg1 K132A/R137A, NR concentration 270 nM, RXRa partner concentration 90 nM)
Procedure, shortened: as §1

[14] = test system: PPARg DBDmut IVT, anti-PPARg (DBD mutation: PPARg1 K132A/R137A, NR concentration 270 nM)
Procedure, shortened: as §1

[15] = test system: PPARg homodimer (NR concentration 180 nM)
Procedure, shortened: as §1

[16] = test system: PXR:RXRa (NR concentration 270 nM, RXRa partner concentration 90 nM)
Procedure, shortened: as §1

[17] = test system: PXR homodimer (NR concentration 270 nM)
Procedure, shortened: as §1

[18] = test system: RARa:RXR (NR concentration 270 nM, RXRa partner concentration 90 nM)
Procedure, shortened: as §1

[19] = test system: RARa homodimer (NR concentration 270 nM)
Procedure, shortened: as §1

[20] = test system: RARb:RXRa (NR concentration 270 nM, RXRa partner concentration 90 nM)
Procedure, shortened: as §1

Sequence	PBM binding z-score [1]	PBM binding z-score [2]	PBM binding z-score [3]	PBM binding z-score [4]	PBM binding z-score [5]	PBM binding z-score [6]	PBM binding z-score [7]	PBM binding z-score [8]	PBM binding z-score [9]	PBM binding z-score [10]	PBM binding z-score [11]	PBM binding z-score [12]	PBM binding z-score [13]	PBM binding z-score [14]	PBM binding z-score [15]	PBM binding z-score [16]	PBM binding z-score [17]	PBM binding z-score [18]	PBM binding z-score [19]	PBM binding z-score [20]
ACTAGCAGGCCAAGGGTAACTCAAGATTAGTCCG	-0.105	0.773	-0.457	-0.0796	-0.553	1.83	3.38	4.86	2.86	4.78	0.865	1.67	-0.794	-0.439	0.663	-0.287	-0.127	0.0162	-0.543	0.971
TCTTGTAGATCAGCAGGAGGTTAAGAAAGATCGA	-0.201	0.985	-0.411	0.538	-0.736	1.03	-0.21	1.36	2.16	1.74	1.2	0.727	0.985	0.0884	-0.244	0.907	-0.404	0.574	-0.978	0.468
CCGACTGGGGCAGAAAGGTAACCATACCATCCGG	-0.151	-0.447	-0.528	-0.363	-1.18	0.647	1.05	1.25	-0.0627	0.913	1.07	1.73	-0.318	-1.27	0.0459	-0.419	-0.488	-0.0683	-0.0732	0.706
CGAACTAGGTCTTCCAGGACAGTGAATACATTGA	0.011	-0.496	0.128	-0.568	-0.706	0.796	0.846	0.622	-0.0415	0.143	4.68	3.48	0.439	0.129	-0.375	-0.421	-0.138	-0.242	-0.331	0.384
TCAGCCAGGTGAAGGTAACTCAGGTACGCAGTCG	0.00852	1.19	-0.431	0.138	-1.48	0.696	0.4	1.32	2.09	1.5	1.65	1.33	-0.394	-0.849	-0.828	-0.0147	-0.594	0.481	-0.526	0.673
CCGACTGGGGCAGAAAGATTACCATACCATCCGG	-0.557	-0.807	-0.423	-0.639	-1	-0.291	0.958	-0.112	-0.469	-0.456	1.53	0.903	-0.59	-1.13	-0.627	-0.737	-0.227	-0.36	-0.0256	0.0416
CTCGATAGGTCGGTTGAGGTGAGTATACGGATAA	0.692	0.287	-0.389	0.0394	-0.451	0.659	-0.0443	-0.187	-0.208	-0.177	-0.342	0.362	0.83	0.287	0.144	1.21	0.123	1.11	-0.0628	1.17
GCAAACAGGTGAAACGCAGGTAACTCAGGGTGGC	-0.182	-0.0525	-0.463	-0.425	-0.88	0.919	0.672	0.158	-0.786	-0.33	2.26	1.32	-0.68	-0.00566	-0.416	-0.255	-0.519	0.397	-0.686	0.596
GCTGCTAGGTCAGGTTGGTCAGGTAACGGGTACG	1.37	0.789	-0.109	0.63	0.124	1.5	0.626	0.972	-0.553	0.573	2.86	2.24	-0.63	-0.722	0.641	0.475	-0.529	0.834	-0.052	3.15
ATCTCTACGTAACAAGTTCAGTGAAAGAGAGGAC	0.253	0.5	0.496	0.811	1.27	0.449	0.368	0.316	0.334	0.321	-0.487	0.36	1.13	1.51	0.708	1.56	2.01	0.741	0.878	1.46
CCTATTAGTCGACCATAAGGGCAACCGAAGCTCG	0.245	0.0274	-0.217	0.208	0.406	0.539	0.531	0.353	-0.22	0.358	0.311	-0.00504	0.93	-1.02	0.749	0.26	0.25	0.415	0.709	1.24
GCAGCTAGGTCAGGTTGGTCAGCTAACGGGTACG	1.03	0.422	-0.282	-0.023	-0.983	1.2	0.443	0.714	-0.586	-0.0508	2.64	2.05	-0.736	-1.04	0.817	-0.0764	-0.615	0.573	0.479	3.28
CAAACTAGGTCAAGGTCAAAATCGGTTTGTGCCA	6.5	5.02	3.14	4.66	1.58	6.16	9.66	7.73	6.38	7.81	8.64	9.04	2.23	3.4	2.8	4.7	1.74	4.78	1.1	5.1
AGTAAAAGTTCATCTAGGTAACGTAAGATATGCT	6.26	5.78	5.21	3.31	1.71	4.42	3.98	3.88	1.55	2.54	0.423	2.83	1.21	1.83	2.75	4.52	3.57	3.39	1.46	4.72
